SMARCA2 activ: SMARCA2 function activation, primary screen; MG213 cells, MMTV-luciferase reporter, dexamethasone, overnight; activation, % at 9.1 µM; 370,000 compounds, 1% hits; AID 652017; in the data active means activation above about 7.8%;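 further: 0% = vehicle wells and 100% = reference activator wells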
PfM18AAP inh-1: PfM18AAP enzyme inhibition; recombinant PfM18AAP, H-Glu-NHMec fluorogenic cleavage; inhibition, % at 7.35 µM; 290,000 compounds, 1.2% hits; AID 1822;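 active means inhibition above the campaign mean inhibition over all tested compounds plus 3 SD, cut at about 28% in these data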;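 further: 0% = plate median of test compound wells and 100% = 2 mM ZnCl2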
MIN6 prolif: induces beta-cell replication in MIN6 cells; 330,000 compounds, 0.29% hits; proliferation, % at 10 µM; MIN6 cells proliferation, ATPlite luminescence, 48 h; cells starved in 0.2% serum; 100% = growth in 10% serum; AID 2380;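 active means compounds whose signal lies at least 3.5 SD above the mean of all wells on their plate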;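 further: 0% = DMSO-treated cells in low-serum medium and 100% = 10% serum control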
ALR inh: blocks human ALR sulfhydryl oxidase activity; P55789; purified ALR, DTT oxidation, H2O2 HRP-luminol luminescence; inhibition, % (no concentration beside the values); 290,000 compounds, 3.8% hits; AID 485317;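 active means mean replicate inhibition above about 79%, with every replicate also reaching it, limit read from the data; inconclusive means only one of the two criteria met; inactive means mean below limit and not every replicate reaching it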
Target sequence (P55789 whole entry, looked up): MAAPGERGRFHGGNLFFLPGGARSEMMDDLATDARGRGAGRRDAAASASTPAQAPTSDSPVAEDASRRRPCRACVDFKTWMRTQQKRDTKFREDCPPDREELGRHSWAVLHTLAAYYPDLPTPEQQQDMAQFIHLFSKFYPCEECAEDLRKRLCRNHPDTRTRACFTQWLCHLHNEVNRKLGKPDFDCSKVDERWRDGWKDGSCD
Granule exo inh: blocks lytic granule exocytosis; TALL-104 LAMP-1 surface exposure, flow cytometry; cells stimulated with thapsigargin and PMA; 360,000 compounds, 0.66% hits; AID 651702; inhibition, % at 10 µM;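 active means inhibition above about 55%, limit read from the data; inconclusive means no clear call, values can overlap the other calls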
JMJD2C inh: blocks human GASC-1 demethylase activity; 330,000 compounds, 0.069% hits; AID 2099; inhibition, % at 2.35 µM; GST-JMJD2C(1-420) H3K9me3 demethylation, DELFIA europium; Q9H3R0;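 active means more than half of a compound's replicate wells show inhibition beyond 50%, single wells judged on their own value; inconclusive means some, but no more than half, of replicates pass 50% inhibition; inactive means no replicate passes 50% inhibition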;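 further: signal counts dimethyl H3K9 product captured on neutravidin plate; 0% = median of DMSO wells and 100% = 0.3 times that DMSO median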
Target sequence (Q9H3R0 1-420 limits assumed): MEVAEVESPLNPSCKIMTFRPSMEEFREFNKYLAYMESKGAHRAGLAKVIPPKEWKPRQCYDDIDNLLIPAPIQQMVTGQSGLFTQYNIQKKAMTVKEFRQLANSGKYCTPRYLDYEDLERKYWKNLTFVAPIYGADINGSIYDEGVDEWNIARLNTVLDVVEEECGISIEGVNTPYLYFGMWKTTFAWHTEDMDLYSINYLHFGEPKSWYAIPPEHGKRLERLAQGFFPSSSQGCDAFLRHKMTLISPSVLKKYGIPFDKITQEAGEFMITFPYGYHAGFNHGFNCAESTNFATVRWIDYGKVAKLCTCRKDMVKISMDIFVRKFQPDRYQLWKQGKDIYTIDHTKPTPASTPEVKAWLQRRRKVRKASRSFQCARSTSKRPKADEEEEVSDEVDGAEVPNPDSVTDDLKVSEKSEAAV
PfM18AAP inh-2: confirmation of Plasmodium falciparum M18 aspartyl aminopeptidase inhibitors | shares compounds with PfM18AAP inh-1 | recombinant PfM18AAP, H-Glu-NHMec fluorogenic cleavage | 2,400 compounds, 28% hits | inhibition, % at 7.35 µM;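 active means mean inhibition over replicate wells above the hit cutoff set for the earlier primary screen, cut at about 29% in these data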;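 further: 0% = median of test compound wells and 100% = 2 mM ZnCl2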
CTSL1 counter: counter-screen for PFM18AAP inhibitors: confirmation of human cathepsin L inhibitors. shares compounds with PfM18AAP inh-1. purified cathepsin L1, Z-Leu-Arg-MCA fluorescence. inhibition, % at 5.96 µM. 2,400 tested, under 10 active;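 active means average inhibition across replicates above the hit cutoff set in the earlier primary screen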;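 further: 0% = median of test compound wells and 100% = Z-Phe-Ala-diazomethylketone 1 µM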
Starred values were filed as active, the others as inactive; ! = repeats disagree. A selection: hits, their analogues and other compounds. The true share with any hit is near 5.4%.

C=CCNC(=S)N/N=C(\C)c1cccc(OC)c1 was read as SMARCA2 activ 0, PfM18AAP inh-1 5, MIN6 prolif 0, Granule exo inh -2 and JMJD2C inh 5.
`CN(C)c1ccc(CNc2ncn[nH]2)cc1` gave SMARCA2 activ 4, PfM18AAP inh-1 37*, MIN6 prolif -1, ALR inh 74, Granule exo inh 0, JMJD2C inh 4, PfM18AAP inh-2 -9 and CTSL1 counter -1.
Screening O=C(NC1CCCC1)C(c1ccccc1)n1c(-c2ccc3c(c2)CCO3)nc2ccccc21 (configuration not stated) returned SMARCA2 activ 0 and Granule exo inh 5.
For O=C(Cn1cncn1)c1ccccc1Br the results were SMARCA2 activ 0, PfM18AAP inh-1 39*, MIN6 prolif 1, Granule exo inh 2, JMJD2C inh -16, PfM18AAP inh-2 15 and CTSL1 counter -2.
CC(=O)N1CCCN(C(=O)Cn2cnc3ccccc3c2=O)CC1 was read as SMARCA2 activ -3.
CN(C)c1ccc(/C=N/Nc2ccc(-n3ccnc3)nn2)cc1 was read as SMARCA2 activ 1, PfM18AAP inh-1 34*, MIN6 prolif -1, ALR inh 94*, Granule exo inh 0, JMJD2C inh 2, PfM18AAP inh-2 -39 and CTSL1 counter 8.
`COC(=O)[C@]12C[C@H](CC(=O)NCc3ccc(C)o3)C(=O)N(Cc3ccc(Cl)cc3Cl)C1=C[C@H](C(C)(C)C)O[C@@H]2C` gave SMARCA2 activ -4.
`COc1cc(/C=N/NC(=O)CC2(C)OCCO2)cc(Br)c1O` gave SMARCA2 activ 1, PfM18AAP inh-1 2, MIN6 prolif 1, ALR inh 71, Granule exo inh 1 and JMJD2C inh -3.
O=C(N/N=C/c1ccc(O)c(O)c1)c1cccc(S(=O)(=O)N2CCCCC2)c1 was read as SMARCA2 activ -2, PfM18AAP inh-1 56*, MIN6 prolif -1, ALR inh 99*, Granule exo inh -2, JMJD2C inh -13, PfM18AAP inh-2 51* and CTSL1 counter 0.
CCOC(=O)c1c(C)[nH]c(C(=O)OCC(=O)Nc2ccc(OCC)cc2)c1C was read as SMARCA2 activ -2, PfM18AAP inh-1 -14, MIN6 prolif 0, ALR inh 54, Granule exo inh -2 and JMJD2C inh 4.
`O=C(CCCn1c(=O)[nH]c2ccsc2c1=O)N1CCCCC1` gave SMARCA2 activ 1, PfM18AAP inh-1 -3, MIN6 prolif -1, ALR inh 3, Granule exo inh -1 and JMJD2C inh -17.
CCC(=O)NC(=S)Nc1c(C)cc(Br)cc1C was read as SMARCA2 activ 0, PfM18AAP inh-1 -15, MIN6 prolif -3, ALR inh -2, Granule exo inh 3 and JMJD2C inh 0.
`CCC(c1nnc(SCC(=O)Nc2nnc(-c3ccccc3)o2)o1)N(C)C` (configuration not stated) gave SMARCA2 activ 1, PfM18AAP inh-1 69*, MIN6 prolif -3, ALR inh 16, Granule exo inh 1, JMJD2C inh 5, PfM18AAP inh-2 35* and CTSL1 counter 2.
For CCOc1ccccc1C(=O)N1CCC(Oc2cccnc2)CC1 the results were SMARCA2 activ 1.
COCC(=O)N/N=C/c1ccc(Sc2nc3ccccc3s2)o1 was read as SMARCA2 activ 2, PfM18AAP inh-1 -1, MIN6 prolif -5, ALR inh 0, Granule exo inh 1 and JMJD2C inh -13.
Screening CN(C)c1ccc(C=Nc2ccccc2)cc1 returned SMARCA2 activ -3, PfM18AAP inh-1 -12, MIN6 prolif -2, ALR inh -5, Granule exo inh -1 and JMJD2C inh -27.
For Cc1cc(NC(=O)c2ccc3c(c2)OCO3)no1 the results were SMARCA2 activ 1, PfM18AAP inh-1 6, MIN6 prolif -1, ALR inh -4, Granule exo inh 4 and JMJD2C inh 19.
For COc1cccc(NC(=O)C2CCCN2C(=O)NCc2ccccc2)c1 (configuration not stated) the results were SMARCA2 activ -7.
For C/C(=N\Nc1ccc2nncn2n1)c1ccccn1 the results were SMARCA2 activ -3, PfM18AAP inh-1 40*, MIN6 prolif -3, ALR inh -2, Granule exo inh -2, JMJD2C inh 2, PfM18AAP inh-2 -20 and CTSL1 counter 0.
`CC1(C)C2([N+](=O)[O-])CN3CC1([N+](=O)[O-])CN(C2)C3c1ccc(O)c(O)c1` (configuration not stated) gave SMARCA2 activ -4, PfM18AAP inh-1 77*, MIN6 prolif -1, ALR inh 19, Granule exo inh 2, JMJD2C inh 5, PfM18AAP inh-2 84* and CTSL1 counter 4.
`CC(C)C(=O)c1ccc(O)c(O)c1` gave SMARCA2 activ -5, PfM18AAP inh-1 41*, MIN6 prolif -2, ALR inh 99*, Granule exo inh 3, JMJD2C inh inconclusive, PfM18AAP inh-2 21 and CTSL1 counter 1.
Screening Cc1c(C)n(C(=O)CSc2ncn[nH]2)c2ccccc12 returned SMARCA2 activ -1, PfM18AAP inh-1 83*, MIN6 prolif -4, ALR inh 33, Granule exo inh 5, JMJD2C inh 25, PfM18AAP inh-2 52* and CTSL1 counter 6.
`Cc1ccc(C(=O)NC(=S)NNC(=O)CC#N)cc1` gave SMARCA2 activ -2, PfM18AAP inh-1 33*, MIN6 prolif -3, ALR inh 99*, Granule exo inh 0, JMJD2C inh -5, PfM18AAP inh-2 -30 and CTSL1 counter 0.
For CC1(C(=O)NS(C)(=O)=O)CCN1C(=O)C/C=C/c1ccccc1 (configuration not stated) the results were SMARCA2 activ -6 and Granule exo inh -3.
COCc1cc(C2C(C(=O)c3ccco3)=C(O)C(=O)N2CCOCCO)ccc1O (configuration not stated) was read as SMARCA2 activ 0, PfM18AAP inh-1 43*, MIN6 prolif -1, ALR inh 18, Granule exo inh 8, JMJD2C inh -3, PfM18AAP inh-2 -20 and CTSL1 counter 6.
For CCOc1cc(C2Nc3ccccc3NC3=C2C(=O)CC(C)(C)C3)ccc1O (configuration not stated) the results were SMARCA2 activ 0, PfM18AAP inh-1 37*, MIN6 prolif -3, ALR inh 90*, Granule exo inh -2, JMJD2C inh -3, PfM18AAP inh-2 -28 and CTSL1 counter -8.

High-throughput results from PubChem BioAssay.
